A short description of assay [1]: Wnt pathway potentiators raising nuclear beta-catenin – imaging, WNT3A-conditioned medium, mouse C2C12, NPC library, primary screen (AID 1117326; in the data active = nuclear beta-catenin stimulation mostly above about 4.2%, no sharp cut-off; inactive = mostly below about 10%; also: reference of the scale not given here). To be noted: stronger effect = higher value.
A short description of assay [2]: stimulators of insulin release from INS-1E, primary screen, cell-based, 5 mM glucose, NPC library (AID 1117329;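 active = compound raises insulin release from rat beta cells at 5 mM glucose, no numeric limit stated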; also: reference of the scale not given here). The following applies: rat INS-1E insulin secretion, at 10 µM, stronger effect = higher value.
Assay [3] is described as follows: growth inhibition of GSK3B-pretreated HCT116 cells – cell-based, CellTiter-Glo, 0.2 to 20 µM (AID 1117336;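 active = compounds lowering colon cancer cell viability after pretreatment blocking the GSK3B kinase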). The following applies: HCT116 viability after GSK3B inhibitor, at 20 µM, stronger effect = higher value. A general note: Cellular ATP, detected with luciferase, serves as a proxy for viable cell number.
Assay [4] is described as follows: inhibition of endothelial tube formation, primary screen, imaging, VEGF stimulated, CD31 staining, tube area, NPC library (AID 1117340;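 active = compound that reduces growth-factor-driven endothelial tube area in a mixed cell culture, no cutoff stated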). The following applies: VEGF-stimulated ADSC/ECFC co-culture, at 10 µM, stronger effect = higher value.
Assay [5] in a line: GLP1 release stimulators, primary, NCI-H716, NPC library (AID 1117341). Also: reference of the scale not given here. To be noted: NCI-H716 cells, at 10 µM, stronger effect = higher value.
The nature of assay [6]: HCT116 colon cancer cell growth inhibition, primary screen, CellTiter-Glo luminescence, NPC library (AID 1117342;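 active = compounds that lower survival of HCT116 colon cancer cells in the luminescence readout, no numeric limit stated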). To be noted: at 20 µM (top of the series).
Assay [7] is described as follows: reduced SW480 viability measured with CellTiter-Glo, NPC library, primary (AID 1117343;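 active = compounds that lower viability of the colon cancer cells in the luminescence readout, with no numeric limit stated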). The following applies: CellTiter-Glo luminescence; at 20 µM (top of the series).
Assay [8] in a line: NPC library primary testing for decreased DLD-1 cell viability via CellTiter-Glo (AID 1117346;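 active = compounds that lower survival of DLD-1 colon cancer cells in the luminescence readout, no cutoff given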). The following applies: DLD-1 viability, CellTiter-Glo luminescence; at 20 µM (top of the series).

Activity calls are given as the source filed them.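 The calls were made as follows, unless noted: active = compound raises GLP1 secretion from the human gut endocrine cells, with no numeric limit stated; inactive = the rest.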

For the compound `CCCCCCCC(=O)OCC(O)CO` (stereo unspecified), the nuclear beta-catenin stimulation in assay [1] (at 10 µM) was -2% (inactive); in assay [1] (stimulation, at 2 µM), -1.7%. For the same compound, the insulin secretion stimulation in assay [2] is 2.1% (inactive). The viability decrease in assay [3] is -10.8% (inactive). The tube area decrease in assay [4] was -3.1% (inactive). Besides, the GLP1 secretion stimulation in assay [5] was -3.4% (inactive). The inhibition of viability in assay [6] was -7.47% (inactive). In addition, the viability decrease (inhibition) in assay [7] is 16.9% (inactive); in assay [8], -20.5% (inactive).

Consider `CN(C)CCOC(c1ccccc1)c1ccc(Br)cc1` (stereo unspecified), for which the nuclear beta-catenin stimulation in assay [1] (at 10 µM) is 4.6% (inactive); in assay [1] (stimulation, at 2 µM), 5.4%. Besides, in assay [2], the insulin secretion stimulation was 95% (active). The viability decrease in assay [3] is -92.2% (inactive). For the same compound, the tube area decrease in assay [4] was -4.6% (inactive). Moreover, the GLP1 secretion stimulation in assay [5] was 12.6% (inactive). For the same compound, the inhibition of viability in assay [6] is 29.9% (inactive). The viability decrease (inhibition) in assay [7] was 55.5% (active); in assay [8], 5.7% (inactive).

For the compound `COc1ccc(S(=O)(=O)N2c3ccc(Cl)cc3[C@@](O)(c3ccccc3Cl)[C@H]2C(=O)N2CCC[C@@H]2C(N)=O)cc1OC`, the nuclear beta-catenin stimulation is 0.6% (inactive) in assay [1] (at 10 µM) and -0.8% in assay [1] (stimulation, at 2 µM). Also, the insulin secretion stimulation in assay [2] is 2.35% (inactive). In assay [3], the viability decrease is 47.7% (inactive). For the same compound, the tube area decrease in assay [4] is -23.5% (inactive). For the same compound, the GLP1 secretion stimulation in assay [5] was -0.7% (inactive). In assay [6], the inhibition of viability was 34% (inactive). Also, the viability decrease (inhibition) in assay [7] is 0.4% (inactive); in assay [8] it was 4.6% (inactive).

Regarding `O=C(O)Cc1cn(-c2ccccc2)nc1-c1ccc(Cl)cc1`, the nuclear beta-catenin stimulation in assay [1] (at 10 µM) was 8.7% (inactive); in assay [1] (stimulation, at 2 µM), 1.2%. In addition, the insulin secretion stimulation in assay [2] is 0.6% (inactive). The viability decrease in assay [3] was 20.4% (inactive). The tube area decrease in assay [4] is -3.1% (inactive). Further, the GLP1 secretion stimulation in assay [5] was -0.7% (inactive). The inhibition of viability in assay [6] was 16.8% (inactive). The viability decrease (inhibition) was 16.1% (active) in assay [7] and 7.8% (inactive) in assay [8].

In the case of `CN1CC(O)c2cc(N=NC(N)=O)c(O)cc21` (stereo unspecified), the nuclear beta-catenin stimulation in assay [1] (at 10 µM) is 1.3% (inactive); in assay [1] (stimulation, at 2 µM) it was 1.3%. In addition, the insulin secretion stimulation in assay [2] was -1.7% (inactive). The viability decrease in assay [3] was 2% (inactive). In addition, the tube area decrease in assay [4] was -33% (inactive). In addition, the GLP1 secretion stimulation in assay [5] is 2.9% (inactive). Also, the inhibition of viability in assay [6] was -4.6% (inactive). The viability decrease (inhibition) in assay [7] is 4.9% (inactive); in assay [8] it was 2.4% (inactive).

In the case of `COc1cc(C(=S)N2CCOCC2)ccc1O`, the nuclear beta-catenin stimulation in assay [1] (at 10 µM) is 1.6% (inactive); in assay [1] (stimulation, at 2 µM) it was 0%. In assay [2], the insulin secretion stimulation is 3.9% (inactive). Further, the viability decrease in assay [3] was -5.7% (inactive). Further, in assay [4], the tube area decrease is 1.9% (inactive). In addition, in assay [5], the GLP1 secretion stimulation is -3.6% (inactive). The inhibition of viability in assay [6] is -4.3% (inactive). Besides, the viability decrease (inhibition) in assay [7] was -4.6% (inactive); in assay [8] it was -2.7% (inactive).

With `CC(=O)OCC(=O)Nc1cc(C#N)cc(NC(=O)COC(C)=O)c1Cl`, the nuclear beta-catenin stimulation in assay [1] (at 10 µM) is -0.4% (inactive); in assay [1] (stimulation, at 2 µM), -1.4%. Besides, the insulin secretion stimulation in assay [2] is 4% (inactive). Moreover, in assay [3], the viability decrease is -0.6% (inactive). The tube area decrease in assay [4] is -12.8% (inactive). For the same compound, the GLP1 secretion stimulation in assay [5] is 3.3% (inactive). Besides, in assay [6], the inhibition of viability is 0.9% (inactive). Moreover, the figures for the viability decrease (inhibition) in assay [7] and in assay [8] were -20.3% (inactive) and 1.6% (inactive), respectively.

For `COC(=O)Nc1nc2ccc(C(=O)C3CC3)cc2[nH]1`, the nuclear beta-catenin stimulation in assay [1] (at 10 µM) was 41.8% (active); in assay [1] (stimulation, at 2 µM), 54.5%. Moreover, in assay [2], the insulin secretion stimulation was 1.9% (inactive). Moreover, the viability decrease in assay [3] was 93.1% (active). In addition, the tube area decrease in assay [4] is 103% (active). In addition, in assay [5], the GLP1 secretion stimulation is -0.3% (inactive). Moreover, in assay [6], the inhibition of viability was 87.9% (active). Further, the viability decrease (inhibition) in assay [7] is 32.9% (inactive); in assay [8], 51.6% (active).

With `N/C(=N\N=C\c1ccc(Cl)cc1)N/N=C/c1ccc(Cl)cc1`, the nuclear beta-catenin stimulation is 0.5% (inactive) in assay [1] (at 10 µM) and 0.1% in assay [1] (stimulation, at 2 µM). Moreover, in assay [2], the insulin secretion stimulation is -0.1% (inactive). The viability decrease in assay [3] was 99.6% (active). Besides, in assay [4], the tube area decrease was 108% (active). For the same compound, in assay [5], the GLP1 secretion stimulation was -3.3% (inactive). The inhibition of viability in assay [6] was 99.3% (active). Moreover, the viability decrease (inhibition) in assay [7] was 103% (active); in assay [8] it was 102% (active).

As for `CCc1cc(S(=O)(=O)O)c2cc(C(C)C)cccc1-2`, the nuclear beta-catenin stimulation in assay [1] (at 10 µM) was -0.2% (inactive); in assay [1] (stimulation, at 2 µM), -2.2%. The insulin secretion stimulation in assay [2] was 0.1% (inactive). The viability decrease in assay [3] is -5.3% (inactive). Further, the tube area decrease in assay [4] was -12.6% (inactive). In assay [5], the GLP1 secretion stimulation was -20.6% (inactive). Besides, in assay [6], the inhibition of viability is 1.1% (inactive). In addition, the viability decrease (inhibition) in assay [7] is -19% (inactive); in assay [8], -14.2% (inactive).

Turning to `CCCCS(=O)(=O)N[C@@H](Cc1ccc(OCCCCC2CCNCC2)cc1)C(=O)O`, the nuclear beta-catenin stimulation was 1.1% (inactive) in assay [1] (at 10 µM) and -1.6% in assay [1] (stimulation, at 2 µM). Further, the insulin secretion stimulation in assay [2] was 0.7% (inactive). The viability decrease in assay [3] was 96.5% (active). Moreover, the tube area decrease in assay [4] is -5.9% (inactive). Also, in assay [5], the GLP1 secretion stimulation was 5.3% (inactive). For the same compound, in assay [6], the inhibition of viability is 72.5% (active). Moreover, the viability decrease (inhibition) in assay [7] is 64.5% (active); in assay [8], 50.1% (active).

Turning to `FC1(F)C(F)(F)C(F)(F)C2(F)C(F)(F)C(F)(F)C(F)(F)C(F)(F)C2(F)C1(F)F` (stereo unspecified), the nuclear beta-catenin stimulation in assay [1] (at 10 µM) was -0.7% (inactive); in assay [1] (stimulation, at 2 µM), 0.3%. Moreover, the insulin secretion stimulation in assay [2] was 1.3% (inactive). Besides, the viability decrease in assay [3] is 17% (inactive). In assay [4], the tube area decrease is 10.2% (inactive). Also, in assay [5], the GLP1 secretion stimulation is -0.8% (inactive). Besides, the inhibition of viability in assay [6] is -2.93% (inactive). Also, the viability decrease (inhibition) in assay [7] was 21.7% (inactive); in assay [8], -11.3% (inactive).

For the compound `CCOC(=O)[C@H](CCc1ccccc1)N[C@@H](C)C(=O)N(CC(=O)O)C1Cc2ccccc2C1`, the nuclear beta-catenin stimulation was 1% (inactive) in assay [1] (at 10 µM) and 0.4% in assay [1] (stimulation, at 2 µM). In addition, the insulin secretion stimulation in assay [2] is 1.15% (inactive). Further, the viability decrease in assay [3] is -0.3% (inactive). Besides, the tube area decrease in assay [4] is 4.9% (inactive). In assay [5], the GLP1 secretion stimulation was 3.1% (inactive). Further, the inhibition of viability in assay [6] was 10.2% (inactive). Further, the viability decrease (inhibition) in assay [7] was -7.1% (inactive); in assay [8] it was -2.9% (inactive).

For `C=Cc1c(C)c2cc3nc(cc4[nH]c(cc5nc(cc1[nH]2)C(C)=C5CCC(=O)O)c(CCC(=O)OC)c4C)[C@@]1(C)C3=CC=C(C(=O)OC)[C@@H]1C(=O)OC`, the nuclear beta-catenin stimulation in assay [1] (at 10 µM) is 16.7% (inactive); in assay [1] (stimulation, at 2 µM), 0.4%. Moreover, the insulin secretion stimulation in assay [2] was 1.5% (inactive). In assay [3], the viability decrease was 97.7% (active). Besides, the tube area decrease in assay [4] is -206% (inactive). In addition, the GLP1 secretion stimulation in assay [5] was -1.9% (inactive). The inhibition of viability in assay [6] was 92.4% (active). For the same compound, the viability decrease (inhibition) in assay [7] is 98.2% (active); in assay [8] it was 99.9% (active).
